Laboratory results published in PubChem BioAssay AID1159580 (chemical genetic matrix, 2015).
Where “and” joins values, the source holds several entries; their conditions need not be identical. Equal entries are not always repeated. Hit rate of the full screen: of about 5,500 compounds, about 2,000 (36%) were called active. About 18% were inconclusive and are not listed. Rule as the data show it: active = normalized growth mostly below about 0.91 (no sharp cut-off); inconclusive = no clear call, values can overlap the other calls; inactive = mostly above about 0.92. The list shows a part of the results. Some structures have more than one record in an assay (separate samples or runs), and their calls can disagree.

Test: chemical genetic growth profiling, strain panel (AID 1159580);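 also: tested at 20 µM; growth read once vehicle control cultures reached saturation at 30 °C; 1 = growth at the plate median or of vehicle wells; lower values mean less growth of the strain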
Conditions: S. cerevisiae deletion strains, growth OD
[1] = locus YAL021C, strain ccr4, stronger effect = lower value
[2] = locus YAL026C, strain drs2, stronger effect = lower value
[3] = locus YAL030W, strain snc1, stronger effect = lower value
[4] = locus YAL040C, strain CLN3, stronger effect = lower value
[5] = locus YBL061C, strain skt5, stronger effect = lower value
[6] = locus YBR009C, strain hhf1, stronger effect = lower value
[7] = locus YBR023C, strain chs3, stronger effect = lower value
[8] = locus YBR171W, strain sec66, stronger effect = lower value
[9] = locus YBR231C, strain swc5, stronger effect = lower value
[10] = locus YBR279W, strain paf1, stronger effect = lower value
[11] = locus YCL011C, strain gbp2, stronger effect = lower value
[12] = locus YCL016C, strain dcc1, stronger effect = lower value
[13] = locus YCL061C, strain MRC1 (second series), stronger effect = lower value
[14] = locus YCL061C, strain MRC1, stronger effect = lower value
[15] = locus YCL069W, strain vba3, stronger effect = lower value
[16] = locus YCR088W, strain abp1, stronger effect = lower value
[17] = locus YDL005C, strain med2, stronger effect = lower value
[18] = locus YDL040C, strain nat1, stronger effect = lower value
[19] = locus YDR001C, strain nth1, stronger effect = lower value
[20] = locus YDR069C, strain doa4, stronger effect = lower value
[21] = locus YDR137W, strain rgp1, stronger effect = lower value
[22] = locus YDR150W, strain NUM1, stronger effect = lower value
[23] = locus YDR159W, strain sac3, stronger effect = lower value
[24] = locus YDR297W, strain sur2, stronger effect = lower value
[25] = locus YDR334W, strain swr1, stronger effect = lower value
[26] = locus YDR335W, strain msn5, stronger effect = lower value
[27] = locus YDR363W, strain ESC2, stronger effect = lower value
[28] = locus YDR392W, strain spt3, stronger effect = lower value
[29] = locus YEL003W, strain gim4, stronger effect = lower value
[30] = locus YEL037C, strain rad23, stronger effect = lower value
[31] = locus YEL061C, strain CIN8 (second series), stronger effect = lower value
[32] = locus YER002W, strain NOP16, stronger effect = lower value
[33] = locus YER015W, strain faa2, stronger effect = lower value
[34] = locus YER016W, strain bim1, stronger effect = lower value
[35] = locus YER111C, strain swi4, stronger effect = lower value
[36] = locus YER155C, strain BEM2 (second series), stronger effect = lower value
[37] = locus YFR010W, strain ubp6, stronger effect = lower value
[38] = locus YGL167C, strain pmr1, stronger effect = lower value
[39] = locus YGL173C, strain kem1, stronger effect = lower value
[40] = locus YGL227W, strain vid30, stronger effect = lower value
[41] = locus YGL240W, strain doc1, stronger effect = lower value
[42] = locus YGL253W, strain hxk2, stronger effect = lower value
[43] = locus YGR078C, strain PAC10, stronger effect = lower value
[44] = locus YHR013C, strain ard1, stronger effect = lower value
[45] = locus YHR027C, strain rpn1, stronger effect = lower value
[46] = locus YHR030C, strain SLT2, stronger effect = lower value
[47] = locus YHR079C, strain IRE1, stronger effect = lower value
[48] = locus YHR142W, strain chs7, stronger effect = lower value
[49] = locus YJL092W, strain hpr5, stronger effect = lower value
[50] = locus YJL095W, strain BCK1 (second series), stronger effect = lower value
[51] = locus YJL095W, strain BCK1, stronger effect = lower value
[52] = locus YJL115W, strain asf1, stronger effect = lower value
[53] = locus YJL129C, strain trk1, stronger effect = lower value
[54] = locus YJL154C, strain vps35, stronger effect = lower value
[55] = locus YJL164C, strain tpk1, stronger effect = lower value
[56] = locus YJL166W, strain qcr8, stronger effect = lower value
[57] = locus YJR066W, strain TOR1, stronger effect = lower value
[58] = locus YKL160W, strain elf1, stronger effect = lower value
[59] = locus YKR026C, strain gcn3, stronger effect = lower value
[60] = locus YKR091W, strain srl3, stronger effect = lower value
[61] = locus YLL001W, strain dnm1, stronger effect = lower value
[62] = locus YLL026W, stronger effect = lower value
[63] = locus YLL041C, strain sdh2, stronger effect = lower value
[64] = locus YLR027C, strain aat2, stronger effect = lower value
[65] = locus YLR113W, strain HOG1, stronger effect = lower value
[66] = locus YLR221C, strain rsa3, stronger effect = lower value
[67] = locus YLR258W, strain gsy2, stronger effect = lower value
[68] = locus YLR262C, strain YPT6 (second series), stronger effect = lower value
[69] = locus YLR320W, strain mms22, stronger effect = lower value
[70] = locus YLR342W, strain FKS1, stronger effect = lower value
[71] = locus YLR357W, strain rsc2, stronger effect = lower value
[72] = locus YLR370C, strain arc18, stronger effect = lower value
[73] = locus YLR384C, strain iki3, stronger effect = lower value
[74] = locus YML120C, strain ndi1, stronger effect = lower value
[75] = locus YMR058W, strain fet3, stronger effect = lower value
[76] = locus YMR125W, strain sto1, stronger effect = lower value
[77] = locus YMR129W, stronger effect = lower value
[78] = locus YMR205C, strain PFK2, stronger effect = lower value
[79] = locus YMR231W, strain pep5, stronger effect = lower value
[80] = locus YNL071W, strain lat1, stronger effect = lower value
[81] = locus YNL153C, strain GIM3, stronger effect = lower value
[82] = locus YNL183C, strain NPR1, stronger effect = lower value
[83] = locus YNL197C, strain WHI3, stronger effect = lower value
[84] = locus YNL209W, strain ssb2, stronger effect = lower value
[85] = locus YNL224C, strain SQS1, stronger effect = lower value
[86] = locus YNL248C, strain rpa49, stronger effect = lower value
[87] = locus YNL322C, strain KRE1 (second series), stronger effect = lower value
[88] = locus YNL322C, strain KRE1, stronger effect = lower value
[89] = locus YNR049C, strain mso1, stronger effect = lower value
[90] = locus YOR001W, strain rrp6, stronger effect = lower value
[91] = locus YOR070C, strain gyp1, stronger effect = lower value
[92] = locus YOR080W, strain dia2, stronger effect = lower value
[93] = locus YOR083W, strain WHI5 (second series), stronger effect = lower value
[94] = locus YOR083W, strain WHI5, stronger effect = lower value
[95] = locus YOR106W, strain vam3, stronger effect = lower value
[96] = locus YOR231W, strain MKK1, stronger effect = lower value
[97] = locus YOR265W, strain rbl2, stronger effect = lower value
[98] = locus YOR270C, strain vph1, stronger effect = lower value
[99] = locus YOR290C, strain snf2, stronger effect = lower value
[100] = locus YPL051W, strain arl3, stronger effect = lower value
[101] = locus YPL078C, strain atp4, stronger effect = lower value
[102] = locus YPL106C, strain sse1, stronger effect = lower value
[103] = locus YPL240C, strain hsp82, stronger effect = lower value
[104] = locus YPL256C, strain CLN2, stronger effect = lower value

Measured: normalized growth

O=C(O)CCc1nc(-c2ccccc2)c(-c2ccccc2)o1
active: locus YBR229C, strain ROT2, stronger effect = lower value 0.929 | [14] 0.92 | [43] 0.909 | locus YJR075W, strain HOC1, stronger effect = lower value 0.888 | locus YLR058C, strain SHM2 (second series), stronger effect = lower value 0.929 | [65] 0.787 | locus YMR219W, strain ESC1, stronger effect = lower value 0.944 | locus YMR263W, strain SAP30, stronger effect = lower value 0.9
inactive: locus YAL013W, strain DEP1, stronger effect = lower value 0.974 | [1] 0.966 | [2] 0.929 | [3] 0.958 | [4] 0.978 | [5] 0.965 | [6] 0.964 | [7] 0.979 | [8] 0.949 | [9] 0.96 | [10] 0.975 | [11] 0.943 | [12] 0.954 | [13] 0.996 | [15] 0.965 | [16] 0.962 | [17] 0.959 | [18] 0.955 | locus YDL101C, strain DUN1, stronger effect = lower value 0.995 | [19] 0.925 | [20] 0.954 | [21] 0.925 | [22] 1 and 1.04 | [23] 0.916 | locus YDR195W, strain ref2 0.969 | [24] 0.955 | [25] 0.948 | [26] 0.965 | [27] 0.979 | [28] 0.831 | [29] 0.943 | [30] 0.968 | [31] 0.941 | locus YEL061C, strain CIN8, stronger effect = lower value 1 | [32] 0.998 | [33] 0.974 | [34] 0.961 | [35] 0.958 | [36] 0.958 | [37] 0.958 | [38] 0.961 | [39] 0.958 | [40] 0.957 | [41] 0.95 | [42] 0.957 | locus YGR229C, strain SMI1, stronger effect = lower value 0.976 | [44] 0.938 | [45] 0.971 | [46] 0.935 and 1.03 | [47] 0.967 | locus YHR087W, strain rtc3, stronger effect = lower value 0.925 | [48] 0.963 | [49] 0.949 | [50] 0.959 | [51] 0.901 | [52] 0.956 | [53] 0.926 | [54] 0.966 | [55] 0.954 | [56] 0.976 | locus YJR043C, strain POL32, stronger effect = lower value 0.959 | [57] 0.884 | [58] 0.982 | locus YKL190W, strain CNB1, stronger effect = lower value 0.983 | [59] 0.958 | [60] 0.957 | [61] 0.973 | [62] 0.965 | [63] 0.961 | [64] 0.966 | locus YLR039C, strain RIC1, stronger effect = lower value 0.994 | locus YLR085C, strain ARP6, stronger effect = lower value 0.92 | [66] 0.935 | [67] 0.955 | [68] 0.951 | locus YLR262C, strain YPT6, stronger effect = lower value 1.02 | [69] 0.933 | [70] 0.97 | [71] 0.985 | [72] 0.961 | [73] 0.98 | locus YML094W, strain GIM5, stronger effect = lower value 1.02 | [74] 0.952 | [75] 0.956 | [76] 0.938 | [77] 0.943 | [78] 0.954 | [79] 0.967 | locus YMR307W, strain GAS1, stronger effect = lower value 1 and 0.949 | [80] 0.935 | [81] 0.964 | locus YNL175C, strain NOP13, stronger effect = lower value 0.986 | [82] 0.868 | [83] 0.987 | [84] 0.972 | [85] 0.977 | [86] 0.974 | locus YNL298W, strain CLA4 (second series), stronger effect = lower value 1 | [87] 0.949 | locus YNR030W, strain Alg12, stronger effect = lower value 1 | [89] 0.941 | [90] 1 | [91] 0.963 | [92] 0.957 | [93] 1 | [94] 0.982 | [95] 0.973 | [96] 0.942 | [97] 0.97 | [98] 0.952 | [99] 0.93 | [100] 0.98 | locus YPL055C, strain LGE1, stronger effect = lower value 0.996 | [101] 0.972 | [102] 0.869 | [103] 0.963 | locus YPL241C, strain CIN2, stronger effect = lower value 1 and 0.984 | [104] 0.96 | locus YPR135W, strain CTF4, stronger effect = lower value 1.08
1 (inactive) and 0.926 (active): [88]

CCCOC(=O)c1c(-c2ccccc2)nc(CC)c(C(=O)SCC)c1CCC
inactive: [4] 1.04 | [13] 1 | [22] 1.01 | [27] 0.982 | [32] 1.01 | [43] 0.974 | locus YNL128W, strain TEP1, stronger effect = lower value 1.09 | [81] 1.02 | [83] 1.02 | [85] 1.04 | [88] 0.993 | [93] 1.09

C[C@H]1[C@H](C)CC[C@]2(C(=O)O)CC[C@]3(C)C(=CCC4[C@@]5(C)C[C@@H](O)[C@H](O)[C@@](C)(CO)C5CC[C@]43C)[C@H]12 (stereo not given in full)
active: [65] 0.721
inactive: [1] 0.993 | [2] 1.04 | [3] 1.02 | [5] 1.01 | [6] 1.01 | [7] 0.995 | [8] 1.04 | [9] 1.03 | [10] 1.01 | [11] 1.02 | [12] 1.01 | [14] 1.02 | [15] 1.03 | [16] 1.03 | [17] 1.03 | [18] 1.02 | [19] 1.03 | [20] 1.02 | [21] 0.982 | [23] 0.983 | locus YDR195W, strain ref2 0.945 | [24] 1.02 | [25] 1.04 | [26] 1.02 | [28] 0.931 | [29] 1.02 | [30] 1.03 | [31] 1.03 | [33] 1.02 | [34] 1.02 | [35] 1.03 | [36] 1 | [37] 1.04 | [38] 1.03 | [39] 1.03 | [40] 1.04 | [41] 0.988 | [42] 1.03 | [44] 1.03 | [45] 1.02 | [46] 0.949 | [47] 0.937 | [48] 0.996 | [49] 1.04 | [50] 1.02 | [51] 0.911 | [52] 1.02 | [53] 1 | [54] 1.03 | [55] 0.993 | [56] 0.996 | locus YJL187C, strain SWE1, stronger effect = lower value 1.02 | [57] 0.939 | [58] 0.975 | [59] 1.03 | [60] 1.02 | [61] 1 | [62] 1.01 | [63] 1.02 | [64] 1.01 | [66] 0.982 | [67] 1.01 | [68] 0.975 | [69] 1.02 | [70] 1.04 | [71] 1.05 | [72] 1.03 | [73] 1.03 | [74] 0.978 | [75] 1.03 | [76] 1.05 | [77] 1.04 | [78] 1.01 | [79] 1.03 | [80] 1.02 | [82] 0.894 | [84] 1.03 | [86] 1.03 | [87] 1.03 | [89] 1.03 | [90] 0.973 | [91] 1.01 | [92] 1.03 | [94] 0.984 | [95] 0.981 | [96] 0.973 | [97] 1.02 | [98] 1.03 | [99] 0.968 | [100] 0.974 | [101] 1 | [102] 1.01 | [103] 1.03 | [104] 0.963
